Assay results published in PubChem BioAssay AID1159580 (chemical genetic matrix, 2015).
The whole screen tested about 5,500 compounds, of which about 2,000 (36%) were called active. Inconclusive results (about 18%) are left out. Cut-off read from the data, not from the text of the source: active = normalized growth mostly below about 0.91 (no sharp cut-off); inconclusive = no clear call, values can overlap the other calls; inactive = mostly above about 0.92. Some of the results follow.

Assay: chemical genetic growth profiling, strain panel (AID 1159580);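 note: tested at 20 µM; growth read once vehicle control cultures reached saturation at 30 °C; 1 = growth at the plate median or of vehicle wells; lower values mean less growth of the strain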
Conditions: growth OD

Measured: normalized growth

COc1ccc2c(c1)[C@@]1(C)CCC(=O)C[C@H]1CC2
inactive: S. cerevisiae deletion strains, locus YAL013W, strain DEP1, hits give low values 0.984 | S. cerevisiae deletion strains, locus YAL021C, strain ccr4, hits give low values 0.989 | S. cerevisiae deletion strains, locus YAL026C, strain drs2, hits give low values 0.982 | S. cerevisiae deletion strains, locus YAL030W, strain snc1, hits give low values 0.959 | S. cerevisiae deletion strains, locus YBL061C, strain skt5, hits give low values 0.989 | S. cerevisiae deletion strains, locus YBR009C, strain hhf1, hits give low values 0.98 | S. cerevisiae deletion strains, locus YBR021W, strain FUR4, hits give low values 0.969 | S. cerevisiae deletion strains, locus YBR023C, strain chs3, hits give low values 0.98 | S. cerevisiae deletion strains, locus YBR171W, strain sec66, hits give low values 0.93 | S. cerevisiae deletion strains, locus YBR229C, strain ROT2, hits give low values 0.994 | S. cerevisiae deletion strains, locus YBR231C, strain swc5, hits give low values 0.986 | S. cerevisiae deletion strains, locus YBR279W, strain paf1, hits give low values 0.98 | S. cerevisiae deletion strains, locus YCL011C, strain gbp2, hits give low values 0.961 | S. cerevisiae deletion strains, locus YCL016C, strain dcc1, hits give low values 0.976 | S. cerevisiae deletion strains, locus YCL029C, strain bik1, hits give low values 0.985 | S. cerevisiae deletion strains, locus YCL061C, strain MRC1, hits give low values 0.949 | S. cerevisiae deletion strains, locus YCL069W, strain vba3, hits give low values 0.963 | S. cerevisiae deletion strains, locus YCR088W, strain abp1, hits give low values 0.978 | S. cerevisiae deletion strains, locus YDL005C, strain med2, hits give low values 0.954 | S. cerevisiae deletion strains, locus YDL035C, strain GPR1, hits give low values 1.01 | S. cerevisiae deletion strains, locus YDL040C, strain nat1, hits give low values 0.969 | S. cerevisiae deletion strains, locus YDL074C, strain BRE1, hits give low values 1.01 | S. cerevisiae deletion strains, locus YDL101C, strain DUN1, hits give low values 1 | S. cerevisiae deletion strains, locus YDL134C, strain PPH21, hits give low values 0.995 | S. cerevisiae deletion strains, locus YDL185W, strain tfp1, hits give low values 0.977 | S. cerevisiae deletion strains, locus YDL192W, strain arf1, hits give low values 0.98 | S. cerevisiae deletion strains, locus YDR001C, strain nth1, hits give low values 0.973 | S. cerevisiae deletion strains, locus YDR069C, strain doa4, hits give low values 0.963 | S. cerevisiae deletion strains, locus YDR101C, strain arx1, hits give low values 0.985 | S. cerevisiae deletion strains, locus YDR137W, strain rgp1, hits give low values 0.902 | S. cerevisiae deletion strains, locus YDR159W, strain sac3, hits give low values 0.937 | S. cerevisiae deletion strains, locus YDR162C, strain NBP2, hits give low values 1.01 | S. cerevisiae deletion strains, locus YDR195W, strain ref2 1.01 | S. cerevisiae deletion strains, locus YDR297W, strain sur2, hits give low values 0.98 | S. cerevisiae deletion strains, locus YDR318W, strain mcm21, hits give low values 0.975 | S. cerevisiae deletion strains, locus YDR334W, strain swr1, hits give low values 0.94 | S. cerevisiae deletion strains, locus YDR335W, strain msn5, hits give low values 0.967 | S. cerevisiae deletion strains, locus YDR388W, hits give low values 0.978 | S. cerevisiae deletion strains, locus YDR392W, strain spt3, hits give low values 0.938 | S. cerevisiae deletion strains, locus YDR502C, strain sam2, hits give low values 0.951 | S. cerevisiae deletion strains, locus YEL003W, strain gim4, hits give low values 0.942 | S. cerevisiae deletion strains, locus YEL037C, strain rad23, hits give low values 0.97 | S. cerevisiae deletion strains, locus YEL061C, strain CIN8 (second series), hits give low values 0.97 | S. cerevisiae deletion strains, locus YER015W, strain faa2, hits give low values 0.973 | S. cerevisiae deletion strains, locus YER016W, strain bim1, hits give low values 0.965 | S. cerevisiae deletion strains, locus YER110C, hits give low values 0.958 | S. cerevisiae deletion strains, locus YER111C, strain swi4, hits give low values 0.942 | S. cerevisiae deletion strains, locus YER155C, strain BEM2 (second series), hits give low values 0.899 | S. cerevisiae deletion strains, locus YER155C, strain BEM2, hits give low values 0.989 | S. cerevisiae deletion strains, locus YER167W, strain BCK2, hits give low values 0.996 | S. cerevisiae deletion strains, locus YFR010W, strain ubp6, hits give low values 0.992 | S. cerevisiae deletion strains, locus YGL078C, strain dbp3, hits give low values 0.983 | S. cerevisiae deletion strains, locus YGL086W, strain mad1, hits give low values 0.964 | S. cerevisiae deletion strains, locus YGL173C, strain kem1, hits give low values 0.949 | S. cerevisiae deletion strains, locus YGL227W, strain vid30, hits give low values 0.96 | S. cerevisiae deletion strains, locus YGL240W, strain doc1, hits give low values 0.923 | S. cerevisiae deletion strains, locus YGL248W, strain PDE1, hits give low values 0.998 | S. cerevisiae deletion strains, locus YGL253W, strain hxk2, hits give low values 0.932 | S. cerevisiae deletion strains, locus YGR135W, strain pre9, hits give low values 0.947 | S. cerevisiae deletion strains, locus YGR252W, strain gcn5, hits give low values 0.933 | S. cerevisiae deletion strains, locus YHR013C, strain ard1, hits give low values 0.966 | S. cerevisiae deletion strains, locus YHR027C, strain rpn1, hits give low values 0.965 | S. cerevisiae deletion strains, locus YHR079C, strain IRE1 (second series), hits give low values 0.977 | S. cerevisiae deletion strains, locus YHR094C, strain hxt1, hits give low values 0.968 | S. cerevisiae deletion strains, locus YHR129C, strain ARP1, hits give low values 0.992 | S. cerevisiae deletion strains, locus YHR142W, strain chs7, hits give low values 0.954 | S. cerevisiae deletion strains, locus YHR200W, strain rpn10, hits give low values 0.971 | S. cerevisiae deletion strains, locus YIL066C, strain RNR3, hits give low values 1.01 | S. cerevisiae deletion strains, locus YIL073C, strain SPO22, hits give low values 0.964 | S. cerevisiae deletion strains, locus YIL125W, strain kgd1, hits give low values 0.994 | S. cerevisiae deletion strains, locus YIR030C, strain dcg1, hits give low values 0.974 | S. cerevisiae deletion strains, locus YJL092W, strain hpr5, hits give low values 0.948 | S. cerevisiae deletion strains, locus YJL095W, strain BCK1 (second series), hits give low values 0.959 | S. cerevisiae deletion strains, locus YJL095W, strain BCK1, hits give low values 0.958 | S. cerevisiae deletion strains, locus YJL115W, strain asf1, hits give low values 0.936 | S. cerevisiae deletion strains, locus YJL129C, strain trk1, hits give low values 0.973 | S. cerevisiae deletion strains, locus YJL134W, strain LCB3, hits give low values 0.995 | S. cerevisiae deletion strains, locus YJL154C, strain vps35, hits give low values 0.958 | S. cerevisiae deletion strains, locus YJL164C, strain tpk1, hits give low values 0.972 | S. cerevisiae deletion strains, locus YJL166W, strain qcr8, hits give low values 0.96 | S. cerevisiae deletion strains, locus YJL168C, strain set2, hits give low values 0.951 | S. cerevisiae deletion strains, locus YJL187C, strain SWE1 (second series), hits give low values 0.998 | S. cerevisiae deletion strains, locus YKL009W, strain mrt4, hits give low values 0.997 | S. cerevisiae deletion strains, locus YKL068W, hits give low values 0.993 | S. cerevisiae deletion strains, locus YKL085W, strain MDH1 (second series), hits give low values 0.986 | S. cerevisiae deletion strains, locus YKL085W, strain MDH1, hits give low values 0.986 | S. cerevisiae deletion strains, locus YKL160W, strain elf1, hits give low values 0.977 | S. cerevisiae deletion strains, locus YKL190W, strain CNB1, hits give low values 0.994 | S. cerevisiae deletion strains, locus YKR001C, strain vps1, hits give low values 0.953 | S. cerevisiae deletion strains, locus YKR026C, strain gcn3, hits give low values 0.976 | S. cerevisiae deletion strains, locus YKR091W, strain srl3, hits give low values 0.968 | S. cerevisiae deletion strains, locus YLL001W, strain dnm1, hits give low values 0.951 | S. cerevisiae deletion strains, locus YLL026W, hits give low values 0.964 | S. cerevisiae deletion strains, locus YLL041C, strain sdh2, hits give low values 0.98 | S. cerevisiae deletion strains, locus YLR027C, strain aat2, hits give low values 0.968 | S. cerevisiae deletion strains, locus YLR039C, strain RIC1, hits give low values 0.96 | S. cerevisiae deletion strains, locus YLR058C, strain SHM2, hits give low values 0.995 | S. cerevisiae deletion strains, locus YLR102C, strain apc9, hits give low values 0.985 | S. cerevisiae deletion strains, locus YLR221C, strain rsa3, hits give low values 0.969 | S. cerevisiae deletion strains, locus YLR258W, strain gsy2, hits give low values 0.967 | S. cerevisiae deletion strains, locus YLR262C, strain YPT6 (second series), hits give low values 0.969 | S. cerevisiae deletion strains, locus YLR262C, strain YPT6, hits give low values 0.973 | S. cerevisiae deletion strains, locus YLR268W, strain sec22, hits give low values 0.965 | S. cerevisiae deletion strains, locus YLR320W, strain mms22, hits give low values 0.966 | S. cerevisiae deletion strains, locus YLR342W, strain FKS1, hits give low values 0.969 | S. cerevisiae deletion strains, locus YLR357W, strain rsc2, hits give low values 0.947 | S. cerevisiae deletion strains, locus YLR370C, strain arc18, hits give low values 0.953 | S. cerevisiae deletion strains, locus YLR371W, strain rom2, hits give low values 0.98 | S. cerevisiae deletion strains, locus YLR384C, strain iki3, hits give low values 0.969 | S. cerevisiae deletion strains, locus YLR418C, strain cdc73, hits give low values 0.956 | S. cerevisiae deletion strains, locus YML016C, strain PPZ1, hits give low values 0.989 | S. cerevisiae deletion strains, locus YML032C, strain rad52, hits give low values 0.988 | S. cerevisiae deletion strains, locus YML120C, strain ndi1, hits give low values 0.953 | S. cerevisiae deletion strains, locus YML124C, strain tub3, hits give low values 0.976 | S. cerevisiae deletion strains, locus YMR058W, strain fet3, hits give low values 0.948 | S. cerevisiae deletion strains, locus YMR078C, strain ctf18, hits give low values 0.965 | S. cerevisiae deletion strains, locus YMR125W, strain sto1, hits give low values 0.97 | S. cerevisiae deletion strains, locus YMR129W, hits give low values 0.994 | S. cerevisiae deletion strains, locus YMR205C, strain PFK2, hits give low values 0.976 | S. cerevisiae deletion strains, locus YMR223W, strain ubp8, hits give low values 0.98 | S. cerevisiae deletion strains, locus YMR231W, strain pep5, hits give low values 0.968 | S. cerevisiae deletion strains, locus YMR307W, strain GAS1, hits give low values 1 | S. cerevisiae deletion strains, locus YNL067W, strain RPL9B, hits give low values 0.975 | S. cerevisiae deletion strains, locus YNL071W, strain lat1, hits give low values 0.955 | S. cerevisiae deletion strains, locus YNL153C, strain GIM3, hits give low values 0.995 | S. cerevisiae deletion strains, locus YNL233W, strain BNI4, hits give low values 0.959 | S. cerevisiae deletion strains, locus YNL248C, strain rpa49, hits give low values 1.03 | S. cerevisiae deletion strains, locus YNL250W, strain rad50, hits give low values 0.968 | S. cerevisiae deletion strains, locus YNL271C, strain bni1, hits give low values 0.97 | S. cerevisiae deletion strains, locus YNL298W, strain CLA4, hits give low values 0.976 | S. cerevisiae deletion strains, locus YNL307C, strain MCK1, hits give low values 0.963 | S. cerevisiae deletion strains, locus YNL322C, strain KRE1 (second series), hits give low values 0.964 | S. cerevisiae deletion strains, locus YNL322C, strain KRE1, hits give low values 0.989 | S. cerevisiae deletion strains, locus YNR049C, strain mso1, hits give low values 0.932 | S. cerevisiae deletion strains, locus YNR052C, strain pop2, hits give low values 0.971 | S. cerevisiae deletion strains, locus YOL012C, strain htz1 1.7 | S. cerevisiae deletion strains, locus YOL147C, strain pex11, hits give low values 0.967 | S. cerevisiae deletion strains, locus YOR001W, strain rrp6, hits give low values 0.97 | S. cerevisiae deletion strains, locus YOR061W, strain CKA2, hits give low values 1 | S. cerevisiae deletion strains, locus YOR069W, strain VPS5, hits give low values 0.989 | S. cerevisiae deletion strains, locus YOR070C, strain gyp1, hits give low values 0.97 | S. cerevisiae deletion strains, locus YOR080W, strain dia2, hits give low values 0.956 | S. cerevisiae deletion strains, locus YOR083W, strain WHI5, hits give low values 0.969 | S. cerevisiae deletion strains, locus YOR106W, strain vam3, hits give low values 1 | S. cerevisiae deletion strains, locus YOR136W, strain idh2, hits give low values 0.98 | S. cerevisiae deletion strains, locus YOR144C, strain elg1, hits give low values 0.975 | S. cerevisiae deletion strains, locus YOR184W, strain ser1, hits give low values 0.92 | S. cerevisiae deletion strains, locus YOR265W, strain rbl2, hits give low values 0.973 | S. cerevisiae deletion strains, locus YOR270C, strain vph1, hits give low values 0.997 | S. cerevisiae deletion strains, locus YOR290C, strain snf2, hits give low values 0.957 | S. cerevisiae deletion strains, locus YOR316C, strain cot1, hits give low values 0.974 | S. cerevisiae deletion strains, locus YPL051W, strain arl3, hits give low values 0.985 | S. cerevisiae deletion strains, locus YPL078C, strain atp4, hits give low values 0.95 | S. cerevisiae deletion strains, locus YPL106C, strain sse1, hits give low values 0.928 | S. cerevisiae deletion strains, locus YPL240C, strain hsp82, hits give low values 0.977 | S. cerevisiae deletion strains, locus YPR119W, strain clb2, hits give low values 0.974 | S. cerevisiae deletion strains, locus YPR141C, strain kar3, hits give low values 0.976 | S. cerevisiae deletion strains, locus YPR163C, strain tif3, hits give low values 0.973 | S. cerevisiae deletion strains, locus YPR167C, strain met16, hits give low values 0.974 | S. cerevisiae deletion strains, strain wtn01, hits give low values 0.972 | S. cerevisiae strains, strain wild type, hits give low values 1.01
